Compound activity (PubChem BioAssay)
AmpC no deterg = AmpC beta-lactamase inhibition without detergent; P00811; AmpC nitrocefin hydrolysis, absorbance 480 nm, 0.0001% Triton; Potency, µM (highest dose often 57.1 µM), usual class: inhibitors; 0.52% of 330,000 active; AID 485341; note: nearly all actives have a fitted effect of over 20% in size
Target sequence (P00811 whole entry, looked up): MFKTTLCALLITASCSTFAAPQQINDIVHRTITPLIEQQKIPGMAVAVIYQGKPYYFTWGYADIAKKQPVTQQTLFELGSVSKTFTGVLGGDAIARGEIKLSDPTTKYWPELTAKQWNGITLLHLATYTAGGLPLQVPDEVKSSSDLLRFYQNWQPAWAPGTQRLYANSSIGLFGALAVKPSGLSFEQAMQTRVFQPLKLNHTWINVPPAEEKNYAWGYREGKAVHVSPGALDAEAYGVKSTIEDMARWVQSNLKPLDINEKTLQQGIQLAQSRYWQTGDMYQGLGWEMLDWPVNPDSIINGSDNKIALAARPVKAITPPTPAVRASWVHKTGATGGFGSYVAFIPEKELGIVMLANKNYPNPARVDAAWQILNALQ
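AmpC (5.3 nM in the dispensed reagent) in 20 mM phosphate pH 7.0 with 0.01% (detergent screen) or 0.0001% Triton X-100 was preincubated with compounds for 15 min at room temperature. Nitrocefin was then added from an 800 uM solution, and hydrolysis was followed at 480 nm.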
Vaccinia Venus = inhibitors of vaccinia virus (Venus reporter) | AID 720580 | Potency, µM (series often up to 36.5 µM), most hits filed as inhibitors | Vaccinia virus Venus reporter expression, fluorescence | 0.46% of 330,000 active; calls by dose curve; tested in A549 cells; note: nearly all actives have a fitted effect of over 30% in size
SARS PLpro yeast-1 = inhibitors of SARS-CoV papain-like protease in yeast | S. cerevisiae expressing SARS-CoV PLpro, growth rescue | Potency, µM (series often up to 32.9 µM), actives largely listed as activators | 0.19% of 330,000 active | AID 485353; calls by dose curve; note: nearly all actives have a fitted effect of over 55% in size
AmpC detergent = AmpC beta-lactamase inhibition with detergent present. 0.041% of 370,000 active. Potency, µM (doses to about 114 µM), actives largely listed as inhibitors. AmpC hydrolysis of nitrocefin, absorbance 480 nm, 0.01% Triton. AID 485294. P00811; note: nearly all actives have a fitted effect of over 25% in size
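20 mM phosphate pH 7.0 + 0.01% (detergent screen) or 0.0001% Triton X-100; 5.3 nM AmpC reagent; cpd preinc 15 min RT; nitrocefin (800 uM stock) to start; A480 q20 s × 4 min; Activity was normalised to no-enzyme and no-compound control wells.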
Vaccinia mCherry = vaccinia inhibition (mCherry reporter); Vaccinia virus mCherry reporter infection, fluorescence; Potency, µM (highest dose often 36.5 µM), usual class: inhibitors; 0.63% of 310,000 active; AID 720579; calls by dose curve; tested in A549 cells; note: nearly all actives have a fitted effect of over 35% in size
SARS PLpro yeast-2 = Validates SARS-CoV PLpro inhibitor hits in yeast. shares compounds with SARS PLpro yeast-1. calls only. 19% of 1,000 active. yeast expressing SARS-CoV PLpro, growth phenotype rescue; call rule not given here
A number is an active result; - = inactive; ? = inconclusive; . = not tested or not shown; + = active, no number; [ ] = remark or other dose. Shown are actives, neighbours in structure and some others; about 1.3% of the full set was active somewhere. Unless noted, calls come from the whole dose curve; as a rule, active = well fitted curve in the direction sought with a large enough effect; inconclusive = small, poorly fitted or top-dose-only effect, or another doubt; inactive = no such curve, though single readings can be large; an effect the other way counts as inactive or inconclusive.

SMILES | AmpC no deterg | Vaccinia Venus | SARS PLpro yeast-1 | AmpC detergent | Vaccinia mCherry | SARS PLpro yeast-2
Cc1ccc(-c2nc3ccccn3c2NC(=O)c2ccco2)cc1 | - | - | ? | - | - | -
Cc1ccc(N=C2NC(=O)/C(=C\c3cccs3)S2)cc1C | - | - | ? | ? | - | -
Cc1ccc2[nH]c(C(=O)NCc3nc(-c4cccc(NC(=O)c5cc(C)oc5C)c4)oc3C)cc2c1 | . | - | . | . | - | .
S=C(NCc1ccccc1)N/N=C/c1cccs1 | - | . | 5.6µM | - | . | +
O=S(=O)(c1cccnc1)N1CCn2cccc2C1c1ccccc1F (configuration not stated) | - | - | - | ? | - | .
O=C(Cc1ccccc1)NCC(=O)N/N=C/c1cccs1 | - | - | - | - | - | .
CN(CC(=O)Nc1c(Cl)cccc1Cl)C(=O)c1cc(S(=O)(=O)N(C)C)ccc1N1CCCC1 | - | - | ? | - | - | -
COc1ccc(OC)c(C2/C(=C(/O)c3ccc(C)cc3)C(=O)C(=O)N2Cc2ccco2)c1 (configuration not stated) | - | - | 10µM | - | - | -
Cc1cccc(CNc2ncnc3ccc(-c4cccnc4)cc23)c1 | - | - | - | ? | - | .
Cc1ccc2cc(CNC(C)c3cccc4ccccc34)c(N3CCC(O)CC3)nc2c1 (configuration not stated) | . | - | . | . | - | .
CN1CCC(C)(C(=O)Nc2cccc(Oc3ccccc3)c2)C1 (configuration not stated) | . | - | . | . | - | .
CCOc1cc(-c2c(C)c(CC)nc(N)c2C#N)ccc1O | - | ? | - | - | . | .
Cc1csc(CNc2ncnc3ccc(-c4cccnc4)cc23)c1 | - | . | - | - | . | .
Cc1cccc(NC(=O)Cn2cnc3c(oc4nc5c(cc43)COC(C)(C)C5)c2=O)c1 | - | . | 13µM | - | . | -
O=[N+]([O-])c1ccc(Oc2cccc3cccnc23)c([N+](=O)[O-])c1 | - | - | . | ? | ? | -
Cc1cc(/C=C/c2ccnc3ccccc23)ccc1N | . | - | . | . | - | .
C[C@]12c3[nH]c4cc(-c5ccco5)ccc4c3CCN1C(=O)[C@@H](CC(=O)NCCCn1ccnc1)C[C@@H]2C(=O)N1CCCCC1 | - | - | - | . | ? | .
O=C(Cc1ccc(S(=O)(=O)N2CCOCC2)s1)NC1CCCCC1 | - | - | - | - | - | .
CCSc1nnc(-c2ccc(Cl)cc2)c2ccccc12 | - | . | - | ? | . | .
Cc1nnsc1C(=O)N/N=C/c1ccc2ccccc2c1O | - | ? | 1µM | - | 2.2µM | -
CNC(=S)N/N=C(\C)c1ccc2c(c1)OCCO2 | - | - | ? | - | - | +
Oc1ccc(/C=N/Nc2cc(N3CCCC3)nc(N3CCCC3)n2)cc1O | - | - | ? | - | - | -
COc1ccc(CCNC(=O)CSCc2nc(-c3cccc(C)c3)oc2C)cc1OC | . | - | . | - | - | .
CCCCCC(=O)Nc1ccc(Cc2ccncc2)cc1 | - | - | 13µM | - | . | -
COC(C(=O)Nc1ccc(F)cc1)c1ccccc1 (configuration not stated) | - | - | 16µM | - | - | -
SMILES | AmpC no deterg | Vaccinia Venus | SARS PLpro yeast-1 | AmpC detergent | Vaccinia mCherry | SARS PLpro yeast-2
COc1ccccc1-c1nnn(CC#N)n1 | - | - | ? | - | - | -
CCOc1ccccc1NC(=S)Nc1ccccc1F | ? | - | ? | - | . | -
Cn1c(=O)n(C)c2cc(NC(=O)CCl)ccc21 | - | . | 10µM | ? | . | +
COc1ccccc1NC(=O)N(C)C[C@H]1OCc2cnnn2CCCC(=O)N([C@H](C)CO)C[C@H]1C | . | - | . | . | - | .
COc1ccccc1C1CN(CCNC(=O)c2ccccc2Cl)Cc2ccccc2O1 (configuration not stated) | . | - | . | . | - | .
CCOc1ccc(CN2CCOc3ccc(C(O)c4cccnc4)cc3C2)cc1 (configuration not stated) | . | - | . | . | - | .
O=C(Nc1ccc(Br)cc1)c1cccn1-c1ncc(C(F)(F)F)cc1Cl | - | . | ? | - | . | -
OC1(c2cccc(C(F)(F)F)c2)CCN(Cc2nnnn2CCc2ccccc2)CC1 | - | - | ? | - | . | -
Cc1ccc(O)c(/C=N/NC(=O)CN2CCCC2)c1 | - | . | - | - | . | .
CC(C)(C)C1=C(C#N)C(c2cccnc2)C(C#N)=C(N)O1 (configuration not stated) | - | - | 18µM | - | - | -
Cc1ccccc1NC(=O)C(C)OC(=O)CNS(=O)(=O)c1ccc(C#N)cc1 (configuration not stated) | - | - | ? | ? | - | -
N#CC1=C(N)Oc2c(ccc3cccnc23)C1c1cccnc1 (configuration not stated) | - | . | ? | - | . | -
Cc1cc(C(=O)NN=C2CCCCC2)c2ccccc2n1 | - | - | 13µM | - | - | -
CC(C)c1c(C(=O)N(C)Cc2cccc3ncccc23)cnn1-c1nccc(-c2ccco2)n1 | . | - | . | . | ? | .
O=C(CCn1c(=O)oc2ccccc21)NC1=NCCS1 | - | - | ? | - | - | -
O=C(/C=C/c1ccc(F)cc1)NCCc1ccc2c(c1)OCCO2 | - | - | 4µM | ? | - | -
COc1ccccc1CNS(=O)(=O)c1cc(CN2C(=O)c3cccnc3C2=O)ccc1OC | - | . | - | - | . | .
CCOc1cc(CNCCSc2nnnn2C)cc(Br)c1OCc1ccc(F)cc1 | - | - | ? | - | - | -
CC(=O)N(CCc1ccccc1C)Cc1cc2cc3c(cc2[nH]c1=O)OCO3 | - | - | 11µM | - | . | -
COC(=O)c1ccc(N2CCN(CCNC(=O)Nc3ccc(OC)cc3)CC2)cc1 | - | . | ? | ? | . | -
CCCN1CCN(C(=O)c2cnn(-c3ncc4c(n3)-c3ccccc3CCC4)c2COC)CC1 | . | - | . | . | - | .
COc1cc(/C=N/NC(=O)c2cnccn2)ccc1O | - | - | 3.5µM | ? | - | -
COC(=O)CCCn1c(C)cc(C(=O)CCl)c1C | - | ? | 11µM | - | ? | +
COCCNC(=O)c1ccc(CS(=O)(=O)c2ccc(C)cc2)o1 | - | . | ? | - | . | -
Cc1ccc(C2CC(c3ccc(Cl)cc3)n3nc(N)nc3N2)cc1 (configuration not stated) | - | . | - | ? | . | .
